# SMN2 splice enh – increases expression of the SMN2 splice variant | HEK293 SMN2-luciferase splicing reporter, luminescence, 30-36 h | Potency, µM (series often up to 46.1 µM), without a hit: at the top dose activity change, positive = activation, hits mostly activators | 2.8% of 210,000 active; also: % of control where 0% means no effect; nearly all actives have a fitted effect of over 55% in size
#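 qHTS luciferase splicing reporter: luminescence rises when SMN2 exon 7 is included in transfected HEK293 cells. Compound exposure lasted 30-36 h at 37C, with 4.5 mM final sodium butyrate as control, followed by a ONE-Glo read.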
# NPC1 promoter act – NPC1 promoter activation; Potency, µM (titrated, usually from 9.22 µM), for the others: at the top dose activation, usual class: activators; Huh7 NPC1 promoter luciferase reporter, 24 h; 2.4% of 320,000 active; also: % of control where 0% means no effect; nearly all actives have a fitted effect of over 60% in size
#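 Cells: Huh7 expressing luciferase under the NPC1 promoter, 1500/well. Seeded 2 h, compound added, incubated 24 h at 37 °C. Luciferase reagent, 10 min ambient, then luminescence.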
# ELG1 genotox – induces genotoxicity in HEK293T cells with luciferase-tagged ELG1. HEK293T ELG1-luciferase reporter, luminescence, 16 h. Potency, µM (highest dose often 46 µM), inactives show top-dose activity change, positive = activation, most hits filed as activators. 1.3% of 330,000 active; also: % of control where 0% means no effect; nearly all actives have a fitted effect of over 60% in size
#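 Screening used a luciferase reporter fused to human ELG1 in HEK293T cells. Luminescence was read on a CCD plate imager after 16 hr exposure and 30 min ONE-Glo incubation.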
# KinaseGlo FLuc – Kinase-Glo luciferase inhibition (counter-screen); Kinase-Glo luciferase, ATP luminescence, 8 min; AID 1379; Q27757; Potency, µM (highest dose often 38.3 µM), inactives show at the highest dose activity change, negative = inhibition, most hits filed as inhibitors; 0.28% of 200,000 active; also: % is scaled to controls: 0 for no effect and ±100 for the full control effect; nearly all actives have a fitted effect of over 60% in size
#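 Substrate mix (final 50 mM imidazole pH 7.2, 50 mM KCl, 7 mM MgCl2, 10 uM ATP, 0.01% Tween 20, 0.05% BSA) plus pin-tool compound, then Kinase-Glo detection mix; 8 min ambient, luminescence read.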
# Rab9 promoter act – Rab9 promoter activation; AID 485297; Potency, µM (titrated, usually from 9.22 µM), for inactives: at the top dose activation, negative = inhibition, hits mostly activators; Huh7 Rab9 promoter-luciferase reporter, luminescence, 24 h; 2.8% of 320,000 active; also: % of control where 0% means no effect; nearly all actives have a fitted effect of over 60% in size
#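 Using Huh7 cells stably transfected with Rab9 promoter–luciferase, compounds were incubated 24 h at 37 °C, 5% CO2; luciferase luminescence was read 10 min after reagent addition.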
# FLuc counter – counter-screen for miR-21 project: firefly luciferase inhibitors or activators; AID 588342; Potency, µM (series often up to 57.5 µM), without a hit: top-dose activity change, negative = inhibition, usual class: inhibitors; purified FLuc, Km substrates, luminescence inhibition; 6.9% of 360,000 active; P08659;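 also: plate controls were vehicle for no effect and reference inhibitor for full effect; nearly all actives have a fitted effect of over 55% in size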
# Target sequence (P08659 whole entry, looked up): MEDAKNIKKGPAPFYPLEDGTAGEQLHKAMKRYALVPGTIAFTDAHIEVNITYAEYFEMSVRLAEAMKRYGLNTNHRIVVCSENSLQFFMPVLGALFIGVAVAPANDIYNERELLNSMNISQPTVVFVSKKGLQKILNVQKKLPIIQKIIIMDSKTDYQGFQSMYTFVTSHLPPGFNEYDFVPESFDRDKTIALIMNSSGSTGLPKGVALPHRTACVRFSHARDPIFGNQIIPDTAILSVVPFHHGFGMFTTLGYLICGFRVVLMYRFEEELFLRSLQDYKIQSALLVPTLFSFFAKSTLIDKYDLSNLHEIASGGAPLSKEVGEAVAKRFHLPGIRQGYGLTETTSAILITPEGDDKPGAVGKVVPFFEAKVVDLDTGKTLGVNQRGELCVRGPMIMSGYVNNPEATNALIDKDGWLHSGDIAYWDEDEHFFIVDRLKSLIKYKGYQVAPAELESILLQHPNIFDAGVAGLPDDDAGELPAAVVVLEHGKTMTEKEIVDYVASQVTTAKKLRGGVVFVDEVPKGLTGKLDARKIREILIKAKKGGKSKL
#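 Purified P. pyralis luciferase (10nM final) with 10uM D-luciferin and 10uM ATP (Km levels) in 50mM Tris acetate pH 7.5, 10mM Mg acetate, 0.01% Tween-20, 0.05% BSA; qHTS 6-point titration, ~60 µM downward; luminescence read.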
# * = called active by the depositor; ? = inconclusive; nt = no result shown; [ ] = another dose, or the depositor's remark. In the library only some 7.5% were active in any assay of this set; here they are far more common. Calls follow the shape of the dose curve; as a rule, active = well fitted curve in the direction sought with a large enough effect; inconclusive = small, poorly fitted or top-dose-only effect, or another doubt; inactive = no such curve, though single readings can be large; an effect the other way counts as inactive or inconclusive. Potency is read from the fitted curve at half-maximal effect.
SMILES,SMN2 splice enh,NPC1 promoter act,ELG1 genotox,KinaseGlo FLuc,Rab9 promoter act,FLuc counter
C=CC1CO1 (stereo not given),1.7%,nt,nt,nt,nt,nt
CNC(=O)COc1ccc(S(=O)(=O)N2CCCC2)cc1,nt,-1.4%,4.6%,nt,0.2%,0.2%
COc1ccc(OCc2cc(C(=O)N[C@H]3CCCCNC3=O)no2)c(Cl)c1,nt,?,?,nt,?,10.7µM*
Cc1ccc(CN2C(=NC(=O)CCC(=O)O)SC3CS(=O)(=O)CC32)cc1 (stereo not given),nt,-2.2%,2.7%,nt,-0.6%,0.7%
O=C(Nc1ccc(Br)cc1)C1Cc2ccccc2O/C1=N\O (stereo not given),nt,3.16µM*,18.3µM*,nt,2.82µM*,?
Cn1ccnc1SCC(=O)Nc1ccc2ccccc2c1,6.31µM*,1.26µM*,1.3µM*,0.2%,1.58µM*,5.36µM*
CCN(CC)C(=O)[C@H]1C[C@H](CC(=O)NC(C)(C)C)C(=O)N2CCc3c([nH]c4cc(CCC(=O)N(C)C)ccc34)[C@]12C,nt,nt,7.5%,nt,nt,nt
COc1ccc(C(=O)NCCSc2ccccn2)cc1,2.82µM*,0.708µM*,1.03µM*,-0.2%,0.398µM*,2.13µM*
O=C(NN1C(=O)c2ccccc2C1=O)c1ccncc1,6.8%,-3.7%,1.0%,1.8%,-4.1%,-2.0%
COc1ccc(/C=C/C(=O)c2ccc3c4c(cccc24)CC3)cc1,nt,-1.1%,0.1%,nt,-3.6%,15.1µM*
COc1ccccc1OCCCn1c(=O)oc2ccccc21,16.0%,4.3%,8.1%,2.6%,0.9%,?
COc1ccccc1OCCCn1c(=O)sc2ccccc21,17.8%,14.2%,12.1%,-3.5%,28.8%,15.1µM*
COC(=O)COc1cccc(NC(=O)c2cccc(C)c2)c1,7.6%,1.4%,2.6%,0.7%,-2.9%,?
CC1CCC(=C(C#N)c2nc(-c3cc4ccccc4oc3=O)cs2)CC1 (stereo not given),?,3.55µM*,6.51µM*,-2.7%,3.98µM*,2.69µM*
Cc1ccc(C(=O)O)cc1NC(=S)NC(=O)c1ccc(-c2ccc(Cl)cc2)o1,nt,-1.5%,2.5%,nt,-2.3%,?
CCOc1c(O)ccc(/C=C2\SC(=S)NC2=O)c1[N+](=O)[O-],-8.8%,-0.5%,0.4%,-0.5%,-7.0%,13.5µM*
Cc1ccc(OC(=O)c2cccnc2)cc1,1.0%,0.6%,9.5%,-0.3%,-8.3%,?
C=CCOc1c(Br)cc(/C=C2/NC(=S)N(C(C)=O)C2=O)cc1OC,8.6%,-0.4%,23.1%,3.6%,-3.3%,1.51µM*
CC(C)Oc1ccc(CNC(=O)c2ccc3c(c2)nc2n3CCCCC2)cc1,nt,nt,nt,nt,nt,9.53µM*
CCOC(=O)C(=O)N/N=C/c1ccc(F)cc1,nt,2.7%,-7.8%,nt,-2.9%,13.5µM*
Cc1ccc(-n2c(N)cc(=O)nc2SCC(=O)NC2CCCCC2)cc1C,nt,-0.2%,0.2%,nt,-7.2%,3.5%
Cc1ccc2c(c1)[C@@H]1[C@H](CO2)[C@H](c2ccccc2)[C@]2(C)C(=O)N[C@H](C)C(=O)N12,nt,nt,0.1%,nt,nt,nt
CCN(Cc1ccccc1)c1ncnc2c1cnn2-c1ccc(F)cc1,nt,nt,nt,nt,nt,7.57µM*
Cc1c(C(=O)OCC(=O)N2CCC(C)CC2)oc2ccccc12,nt,9.3%,?,nt,20.7%,?
O=C(O)c1cccc(N/N=C/c2sc(N3CCOCC3)nc2-c2ccccc2)c1,17.4%[1.84 µM],3.98µM*,14.6µM*,-10.6%,2.82µM*,1.2µM*
SMILES,SMN2 splice enh,NPC1 promoter act,ELG1 genotox,KinaseGlo FLuc,Rab9 promoter act,FLuc counter
c1ccc(OCCCN2CCCC2)cc1,-23.1%,0.2%,-2.8%,3.5%,-4.2%,-0.9%
C=C(CCC(=O)c1ccccc1)C(=O)c1ccccc1,-20.0%,-3.9%,-15.9%,-1.0%,-7.9%,16.9µM*
CC(C)(C)c1nnc(N/N=C/c2ccccc2O)n(N)c1=O,-70.7%,-6.9%,-2.1%,-1.5%,-15.6%,?
O=C(NCC1CCCCC1)c1cc2ccccc2cc1O,nt,?,-0.3%,nt,27.0%,12µM*
CC(C)(C)c1ccc(SCCc2ccccn2)cc1,nt,2.24µM*,?,nt,3.16µM*,3.79µM*
O=c1cnn([C@@H]2O[C@H](CO)[C@@H](O)[C@H]2O)c(=O)[nH]1,2µM*,-6.1%,-12.3%,-3.4%,0.9%,2.6%
COc1ccc(C(=O)/C=C2\Sc3ccccc3N2C)cc1,7.94µM*,0.708µM*,1.64µM*,-14.9%,0.891µM*,1.2µM*
O=C(Nc1c[nH]c(=O)[nH]c1=O)c1cc([N+](=O)[O-])cc([N+](=O)[O-])c1,nt,-2.5%,0.7%,nt,-0.3%[1.84 µM],1.1%
COc1cc(/C=C(/C#N)c2nc(-c3cc4ccccc4oc3=O)cs2)cc([N+](=O)[O-])c1O,nt,-2.2%,-0.7%,nt,-1.0%,12µM*
CCN(CC)S(=O)(=O)c1ccc2c(c1)c(=O)c(C(=O)NCc1ccc(Cl)cc1)cn2C,-0.8%,nt,nt,nt,nt,-1.0%
CN(C)S(=O)(=O)c1cccc(C(=O)Nc2ccc(C(=O)Nc3cccc(S(N)(=O)=O)c3)cc2)c1,nt,nt,-1.0%,nt,nt,nt
CC(=O)Nc1ccc(NC(=O)c2cc(-c3ccc(C)c(C)c3O)n[nH]2)cc1,nt,10.0%,-15.8%,nt,19.6%,5.36µM*
Cn1ccs/c1=N\C(=O)Nc1cccc(C(F)(F)F)c1,nt,?,4.0%,nt,27.6%,23.9µM*
Cc1cc(C(=O)N/N=C/c2ccncc2)c(C)o1,nt,-3.0%,0.0%,nt,0.7%,?
O=C(Nc1ccc2c(c1)OCCO2)C1CCN(c2ncccn2)CC1,24.0%,8.4%,?,-4.0%,27.8%,15.1µM*
COc1ccc(CNC(=O)C2CCC(=O)N(CCCN3CCCC3=O)C2)c(OC)c1 (stereo not given),nt,-1.2%,8.8%,nt,-3.2%,-2.9%
COc1cccc2cc(C(=O)NCc3ccccn3)c(=O)oc12,1.4%,?,?,-0.9%,?,10.7µM*
CCCCc1nn2c(=O)cc(COC(=O)c3ccccc3NC(=O)c3cccs3)nc2s1,nt,nt,nt,nt,nt,1.0%
Cc1ccc(Oc2ccc(OCC(=O)Nc3ccncc3)cc2)cc1,nt,nt,3.2%,nt,nt,nt
COc1ccc(-c2csc(Nc3ccc(S(N)(=O)=O)cc3)n2)cc1OC,nt,-12.3%,-14.2%,nt,-1.5%,-16.5%
CCCCC(=O)Nc1nnc(S(=O)(=O)N(CC)c2ccccc2)s1,nt,0.1%,-2.7%,nt,-1.3%,0.2%
Cn1cc(Cl)c(C(=O)N/N=C/c2ccc(OS(=O)(=O)c3ccccc3)cc2)n1,-3.2%,4.3%,-9.3%,4.1%,-0.1%,23.9µM*
CC(=O)Nc1nc2ccc(S(=O)(=O)N3CCCCC3)cc2s1,nt,-2.8%,-0.4%,nt,-0.1%,4.1%

# High-throughput results: PubChem BioAssay, National Center for Advancing Translational Sciences (NCATS)
